Tests used:
[1] = target: Ribosomal protein S6 kinase alpha-6 (Homo sapiens) (UniProt Q9UK32); conditions: at 1 µM;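 further: each value is a mean inhibition of RSK4 from a GSK PKIS panel screen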
[2] = target: T1, Serine/threonine-protein kinase Sgk1 (Homo sapiens) (UniProt O00141); conditions: at 0.1 µM
T1 sequence (whole entry): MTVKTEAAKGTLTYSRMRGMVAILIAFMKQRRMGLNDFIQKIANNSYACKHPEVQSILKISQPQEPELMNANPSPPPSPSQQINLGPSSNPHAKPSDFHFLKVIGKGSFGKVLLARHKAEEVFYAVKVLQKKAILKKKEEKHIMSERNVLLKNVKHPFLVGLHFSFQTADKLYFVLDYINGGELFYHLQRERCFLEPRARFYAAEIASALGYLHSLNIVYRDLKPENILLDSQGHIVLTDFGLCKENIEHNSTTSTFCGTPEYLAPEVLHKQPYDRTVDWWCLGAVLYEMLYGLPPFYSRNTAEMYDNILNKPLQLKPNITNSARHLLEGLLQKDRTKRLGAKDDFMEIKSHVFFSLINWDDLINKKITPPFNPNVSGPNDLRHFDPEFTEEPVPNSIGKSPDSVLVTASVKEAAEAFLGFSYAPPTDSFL

[3] = target: T1, Serine/threonine-protein kinase Sgk1 (Homo sapiens); conditions: at 1 µM
[4] = target: T2, Serine/threonine-protein kinase Sgk2 (Homo sapiens) (UniProt Q9HBY8); conditions: at 0.1 µM
T2 sequence (whole entry): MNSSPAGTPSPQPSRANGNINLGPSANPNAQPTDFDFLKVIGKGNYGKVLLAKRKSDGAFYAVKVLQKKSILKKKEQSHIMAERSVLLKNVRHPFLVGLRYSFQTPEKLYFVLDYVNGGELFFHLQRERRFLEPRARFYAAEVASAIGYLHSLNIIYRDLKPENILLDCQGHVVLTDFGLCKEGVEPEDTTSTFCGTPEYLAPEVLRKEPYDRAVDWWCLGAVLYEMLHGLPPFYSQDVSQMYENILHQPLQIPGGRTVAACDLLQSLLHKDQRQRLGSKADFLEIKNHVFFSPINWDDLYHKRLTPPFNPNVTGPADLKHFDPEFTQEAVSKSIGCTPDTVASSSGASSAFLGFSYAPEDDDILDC

[5] = target: T2, Serine/threonine-protein kinase Sgk2 (Homo sapiens); conditions: at 1 µM
[6] = target: T3, Serine/threonine-protein kinase Sgk3 (Homo sapiens) (UniProt Q96BR1); conditions: at 0.1 µM
T3 sequence (whole entry): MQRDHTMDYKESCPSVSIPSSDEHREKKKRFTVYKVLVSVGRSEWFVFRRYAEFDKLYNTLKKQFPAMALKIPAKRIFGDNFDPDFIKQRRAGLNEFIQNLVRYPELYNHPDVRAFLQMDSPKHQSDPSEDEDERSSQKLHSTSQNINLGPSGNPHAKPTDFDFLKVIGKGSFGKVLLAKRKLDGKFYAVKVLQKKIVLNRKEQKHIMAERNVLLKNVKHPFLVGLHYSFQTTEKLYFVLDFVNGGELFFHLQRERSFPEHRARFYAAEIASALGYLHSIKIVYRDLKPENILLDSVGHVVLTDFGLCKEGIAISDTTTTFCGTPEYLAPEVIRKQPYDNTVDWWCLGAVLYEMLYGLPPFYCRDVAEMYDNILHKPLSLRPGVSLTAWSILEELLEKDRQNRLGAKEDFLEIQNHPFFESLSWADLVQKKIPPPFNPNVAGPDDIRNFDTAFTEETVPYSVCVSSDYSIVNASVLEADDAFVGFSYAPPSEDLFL

[7] = target: T3, Serine/threonine-protein kinase Sgk3 (Homo sapiens); conditions: at 1 µM
[8] = target: 5'-AMP-activated protein kinase catalytic subunit alpha-1 (Homo sapiens) (UniProt Q13131); conditions: at 0.1 µM
[9] = target: 5'-AMP-activated protein kinase catalytic subunit alpha-1 (Homo sapiens) (UniProt Q13131); conditions: at 1 µM
[10] = target: 5'-AMP-activated protein kinase catalytic subunit alpha-2 (Homo sapiens) (UniProt P54646); conditions: at 0.1 µM
[11] = target: 5'-AMP-activated protein kinase catalytic subunit alpha-2 (Homo sapiens) (UniProt P54646); conditions: at 1 µM
[12] = target: T4, NUAK family SNF1-like kinase 1 (Homo sapiens) (UniProt O60285); conditions: at 0.1 µM
T4 sequence (whole entry): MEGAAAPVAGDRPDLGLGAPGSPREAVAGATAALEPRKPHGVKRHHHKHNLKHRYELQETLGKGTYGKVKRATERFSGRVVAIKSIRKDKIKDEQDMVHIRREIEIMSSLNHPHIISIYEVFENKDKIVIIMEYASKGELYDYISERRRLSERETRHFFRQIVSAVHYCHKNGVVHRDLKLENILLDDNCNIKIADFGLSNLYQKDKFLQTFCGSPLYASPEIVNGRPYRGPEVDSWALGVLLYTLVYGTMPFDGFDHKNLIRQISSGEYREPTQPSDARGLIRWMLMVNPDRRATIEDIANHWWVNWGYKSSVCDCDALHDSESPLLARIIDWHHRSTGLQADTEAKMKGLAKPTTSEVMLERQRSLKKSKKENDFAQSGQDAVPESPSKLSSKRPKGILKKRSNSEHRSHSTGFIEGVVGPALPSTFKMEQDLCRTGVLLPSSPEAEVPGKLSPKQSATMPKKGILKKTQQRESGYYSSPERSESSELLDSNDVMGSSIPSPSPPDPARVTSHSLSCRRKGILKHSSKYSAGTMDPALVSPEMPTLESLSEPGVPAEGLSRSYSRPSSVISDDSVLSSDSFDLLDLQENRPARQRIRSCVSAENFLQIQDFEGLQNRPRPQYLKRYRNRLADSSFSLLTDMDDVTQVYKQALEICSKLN

[13] = target: T4, NUAK family SNF1-like kinase 1 (Homo sapiens); conditions: at 1 µM
[14] = target: T5, Serine/threonine-protein kinase BRSK1 (Homo sapiens) (UniProt Q8TDC3); conditions: at 0.1 µM
T5 sequence (whole entry): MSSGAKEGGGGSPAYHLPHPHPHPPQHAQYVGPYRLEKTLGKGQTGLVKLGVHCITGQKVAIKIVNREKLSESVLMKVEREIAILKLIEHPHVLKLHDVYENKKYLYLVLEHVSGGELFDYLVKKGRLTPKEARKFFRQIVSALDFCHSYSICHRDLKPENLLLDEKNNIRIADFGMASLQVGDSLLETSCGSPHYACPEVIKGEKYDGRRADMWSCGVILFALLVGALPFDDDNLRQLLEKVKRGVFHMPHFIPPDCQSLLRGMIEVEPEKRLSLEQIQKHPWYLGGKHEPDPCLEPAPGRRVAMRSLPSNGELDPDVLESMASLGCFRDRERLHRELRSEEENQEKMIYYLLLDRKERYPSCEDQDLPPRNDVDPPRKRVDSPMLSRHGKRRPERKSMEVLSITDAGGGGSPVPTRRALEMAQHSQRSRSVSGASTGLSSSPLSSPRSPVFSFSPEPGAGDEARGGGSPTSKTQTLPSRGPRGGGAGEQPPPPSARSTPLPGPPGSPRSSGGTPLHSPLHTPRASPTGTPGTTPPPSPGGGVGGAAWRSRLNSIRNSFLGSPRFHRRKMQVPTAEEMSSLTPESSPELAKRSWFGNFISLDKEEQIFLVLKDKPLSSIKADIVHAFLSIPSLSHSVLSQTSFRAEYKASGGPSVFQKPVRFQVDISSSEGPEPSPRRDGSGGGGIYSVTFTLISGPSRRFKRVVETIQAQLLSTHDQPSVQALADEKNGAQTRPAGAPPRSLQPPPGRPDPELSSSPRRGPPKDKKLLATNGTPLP

[15] = target: T5, Serine/threonine-protein kinase BRSK1 (Homo sapiens); conditions: at 1 µM
[16] = target: T6, Serine/threonine-protein kinase BRSK2 (Homo sapiens) (UniProt Q8IWQ3); conditions: at 0.1 µM
T6 sequence (whole entry): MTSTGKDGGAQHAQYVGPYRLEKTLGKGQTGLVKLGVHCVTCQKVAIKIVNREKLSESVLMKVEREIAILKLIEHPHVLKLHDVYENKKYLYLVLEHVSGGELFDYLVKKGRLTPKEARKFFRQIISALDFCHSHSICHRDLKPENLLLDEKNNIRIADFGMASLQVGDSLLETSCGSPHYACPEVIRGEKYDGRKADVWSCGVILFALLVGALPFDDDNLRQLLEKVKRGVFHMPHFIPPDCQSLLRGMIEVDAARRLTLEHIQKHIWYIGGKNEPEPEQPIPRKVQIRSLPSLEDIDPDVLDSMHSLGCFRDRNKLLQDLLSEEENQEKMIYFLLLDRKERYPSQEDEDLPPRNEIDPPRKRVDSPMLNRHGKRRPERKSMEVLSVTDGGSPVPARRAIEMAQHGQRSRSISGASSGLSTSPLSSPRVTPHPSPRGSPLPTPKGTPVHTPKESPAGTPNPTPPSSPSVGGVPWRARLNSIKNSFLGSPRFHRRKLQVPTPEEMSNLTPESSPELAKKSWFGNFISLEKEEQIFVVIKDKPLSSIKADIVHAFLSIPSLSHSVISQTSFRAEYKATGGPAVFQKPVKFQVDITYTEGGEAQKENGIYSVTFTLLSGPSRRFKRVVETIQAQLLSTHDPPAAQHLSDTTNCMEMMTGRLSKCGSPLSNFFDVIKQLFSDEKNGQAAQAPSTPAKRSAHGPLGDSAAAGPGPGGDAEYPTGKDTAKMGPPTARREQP

[17] = target: T6, Serine/threonine-protein kinase BRSK2 (Homo sapiens); conditions: at 1 µM
[18] = target: Calcium/calmodulin-dependent protein kinase type 1D (Homo sapiens) (UniProt Q8IU85); conditions: at 0.1 µM
[19] = target: Calcium/calmodulin-dependent protein kinase type 1D (Homo sapiens) (UniProt Q8IU85); conditions: at 1 µM
[20] = target: Calcium/calmodulin-dependent protein kinase type II subunit alpha (Homo sapiens) (UniProt Q9UQM7); conditions: at 0.1 µM;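 further: reported values are averages (mean inhibition of CAMK2A)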
Chain of Calcium/calmodulin-dependent protein kinase type II subunit alpha (Homo sapiens) (Q9UQM7 whole entry): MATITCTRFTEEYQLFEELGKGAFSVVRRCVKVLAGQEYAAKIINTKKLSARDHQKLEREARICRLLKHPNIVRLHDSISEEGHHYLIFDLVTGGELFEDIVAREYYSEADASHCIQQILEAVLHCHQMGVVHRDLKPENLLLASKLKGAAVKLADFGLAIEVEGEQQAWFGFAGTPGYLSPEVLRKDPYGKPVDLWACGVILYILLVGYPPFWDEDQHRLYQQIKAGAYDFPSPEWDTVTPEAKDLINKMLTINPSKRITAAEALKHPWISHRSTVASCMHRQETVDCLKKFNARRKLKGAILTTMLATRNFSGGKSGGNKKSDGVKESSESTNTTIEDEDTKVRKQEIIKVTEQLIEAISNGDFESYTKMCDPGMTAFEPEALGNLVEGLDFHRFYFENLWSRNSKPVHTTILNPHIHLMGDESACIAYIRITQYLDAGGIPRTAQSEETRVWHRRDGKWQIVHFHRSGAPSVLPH

Chain of Calcium/calmodulin-dependent protein kinase type 1D (Homo sapiens) (Q8IU85 whole entry, looked up): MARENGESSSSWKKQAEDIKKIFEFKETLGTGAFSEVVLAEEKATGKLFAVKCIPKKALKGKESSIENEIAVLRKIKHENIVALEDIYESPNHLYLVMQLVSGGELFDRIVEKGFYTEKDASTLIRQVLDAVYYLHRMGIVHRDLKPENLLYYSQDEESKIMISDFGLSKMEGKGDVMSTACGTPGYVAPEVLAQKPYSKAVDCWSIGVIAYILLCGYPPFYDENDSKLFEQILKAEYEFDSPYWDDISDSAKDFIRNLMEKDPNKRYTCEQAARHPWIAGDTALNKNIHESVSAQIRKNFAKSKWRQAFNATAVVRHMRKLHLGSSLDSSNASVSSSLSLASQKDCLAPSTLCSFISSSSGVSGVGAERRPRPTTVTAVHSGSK
Chain of 5'-AMP-activated protein kinase catalytic subunit alpha-1 (Homo sapiens) (Q13131 whole entry, looked up): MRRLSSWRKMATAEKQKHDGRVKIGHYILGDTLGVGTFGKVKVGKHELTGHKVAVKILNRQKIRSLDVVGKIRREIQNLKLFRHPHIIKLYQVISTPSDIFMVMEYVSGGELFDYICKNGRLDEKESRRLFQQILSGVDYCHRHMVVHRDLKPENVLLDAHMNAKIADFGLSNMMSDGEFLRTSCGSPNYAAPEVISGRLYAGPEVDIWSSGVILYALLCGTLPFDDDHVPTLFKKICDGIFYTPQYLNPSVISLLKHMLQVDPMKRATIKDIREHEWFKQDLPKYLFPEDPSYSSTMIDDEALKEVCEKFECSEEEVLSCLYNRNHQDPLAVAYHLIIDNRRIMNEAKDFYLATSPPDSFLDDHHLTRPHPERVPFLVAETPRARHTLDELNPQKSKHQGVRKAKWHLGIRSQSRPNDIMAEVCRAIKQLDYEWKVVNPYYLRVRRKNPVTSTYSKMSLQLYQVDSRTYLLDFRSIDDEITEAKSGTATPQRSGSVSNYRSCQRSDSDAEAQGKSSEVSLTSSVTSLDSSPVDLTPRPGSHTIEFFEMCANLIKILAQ
Chain of 5'-AMP-activated protein kinase catalytic subunit alpha-2 (Homo sapiens) (P54646 whole entry, looked up): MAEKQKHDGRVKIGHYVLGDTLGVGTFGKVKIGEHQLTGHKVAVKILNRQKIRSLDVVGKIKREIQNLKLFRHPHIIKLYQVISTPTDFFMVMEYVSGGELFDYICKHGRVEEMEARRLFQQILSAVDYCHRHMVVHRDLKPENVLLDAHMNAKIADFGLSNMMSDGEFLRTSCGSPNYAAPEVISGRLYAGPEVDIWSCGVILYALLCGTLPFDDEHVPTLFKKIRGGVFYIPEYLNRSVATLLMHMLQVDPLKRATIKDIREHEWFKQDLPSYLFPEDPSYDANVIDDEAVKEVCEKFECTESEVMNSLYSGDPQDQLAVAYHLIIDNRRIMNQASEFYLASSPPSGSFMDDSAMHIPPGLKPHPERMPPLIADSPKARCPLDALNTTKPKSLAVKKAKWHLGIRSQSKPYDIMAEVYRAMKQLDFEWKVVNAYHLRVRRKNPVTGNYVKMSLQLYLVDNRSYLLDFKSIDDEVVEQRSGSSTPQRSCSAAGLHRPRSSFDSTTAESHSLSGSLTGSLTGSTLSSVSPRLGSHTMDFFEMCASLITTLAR
Chain of Ribosomal protein S6 kinase alpha-6 (Homo sapiens) (Q9UK32 whole entry): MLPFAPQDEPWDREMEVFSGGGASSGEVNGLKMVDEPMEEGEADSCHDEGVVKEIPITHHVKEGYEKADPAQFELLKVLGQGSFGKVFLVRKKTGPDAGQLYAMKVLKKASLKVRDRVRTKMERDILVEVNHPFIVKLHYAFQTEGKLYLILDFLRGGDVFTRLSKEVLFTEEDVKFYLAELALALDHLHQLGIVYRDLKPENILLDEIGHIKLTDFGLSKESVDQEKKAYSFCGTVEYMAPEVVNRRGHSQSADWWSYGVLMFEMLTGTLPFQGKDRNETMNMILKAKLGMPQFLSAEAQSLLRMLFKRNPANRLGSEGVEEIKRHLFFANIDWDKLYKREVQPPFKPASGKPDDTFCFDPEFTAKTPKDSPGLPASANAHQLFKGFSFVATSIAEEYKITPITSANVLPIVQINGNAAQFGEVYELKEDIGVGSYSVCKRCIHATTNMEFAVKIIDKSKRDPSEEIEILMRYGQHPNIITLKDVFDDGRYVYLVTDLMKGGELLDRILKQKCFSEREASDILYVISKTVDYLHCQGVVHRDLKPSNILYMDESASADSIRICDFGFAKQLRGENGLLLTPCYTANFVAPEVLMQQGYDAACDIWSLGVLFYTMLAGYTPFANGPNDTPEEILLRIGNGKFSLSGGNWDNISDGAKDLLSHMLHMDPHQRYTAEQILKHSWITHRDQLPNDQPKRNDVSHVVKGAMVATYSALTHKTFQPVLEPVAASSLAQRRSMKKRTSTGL

Row | Structure (SMILES) | inhibition [1] | inhibition [2] | inhibition [3] | inhibition [4] | inhibition [5] | inhibition [6] | inhibition [7] | inhibition [8] | inhibition [9] | inhibition [10] | inhibition [11] | inhibition [12] | inhibition [13] | inhibition [14] | inhibition [15] | inhibition [16] | inhibition [17] | inhibition [18] | inhibition [19] | inhibition [20]
1 | CCc1nccc2c1nc(-c1nonc1N)n2CC | 0.92% | 0.21% | 3.23% | 0.23% | 9.51% | 2.62% | 7.73% | 1% | -1.23% | -1.43% | 2% | 2.71% | 4.47% | 0.98% | 4.27% | 2.16% | 4.53% | 1.07% | 1.8% | 0.2%
2 | NS(=O)(=O)c1ccc(N/N=C2\C(=O)Nc3ccc(C(=O)NCCCn4ccnc4)cc32)cc1 | 13% | 5.02% | 14.6% | 2.07% | 7.54% | 3.25% | 6.44% | 18% | 64.4% | 5.78% | 26.3% | 19.4% | 66.4% | 4.96% | 31.2% | 8.96% | 46% | 0.1% | 2.23% | 3.04%
3 | O=C(Nc1n[nH]c2nc(-c3ccco3)ccc12)C1CC1 | 0.71% | 2.03% | 0.33% | 0.71% | 0.28% | -0.55% | 1.28% | -0.2% | 1.85% | 1.32% | 3.94% | 0.19% | 2.78% | 0.98% | 3.49% | 0.55% | 4.63% | 0.8% | 2.1% | 1.71%
4 | CNC(=O)c1cncc(/C=C/c2c(C)cccc2C)c1 | 0.69% | 0.67% | 2.02% | 5.07% | -3.14% | -1.1% | 0.16% | -0.07% | 0.48% | -4.03% | 0.33% | 2.16% | 2.93% | 1.29% | 5.17% | 0.83% | 5.16% | 1.13% | 0.73% | 2.12%
5 | Fc1ccc(-c2nc3n(c2-c2ccncc2)CCS3)cc1 | 3.9% | 3.17% | 4.66% | 2.05% | 4.96% | 1.96% | 2.6% | 2.91% | 2.64% | 4.5% | 5.23% | 0.54% | 2.44% | 0.25% | 0.24% | 0.52% | 0.5% | 0.49% | -0.26% | 3.63%
6 | CN(C)CCOc1ccc(-c2cc(-c3ccc4c(c3)CCC4=NO)c(-c3ccncc3)o2)cc1 | -1.99% | 1.28% | 0.73% | -2.26% | 2.64% | 1.69% | -4.66% | -1.39% | -0.8% | 0.73% | 0.01% | 0.84% | -0.24% | -0.05% | -0.95% | -0.42% | 1.46% | -0.88% | 1.79% | -1.08%
7 | CN(c1ccc(NC(=O)Nc2c(Cl)cccc2Cl)cc1)c1ccnc(Nc2cccc(CS(C)(=O)=O)c2)n1 | 1.06% | 1.73% | 7.64% | 5.92% | 22.8% | 3.73% | 4.02% | 2.22% | 3.05% | -0.21% | 3.21% | 9.51% | 30.2% | 0.84% | 9.78% | 2.74% | 8.66% | 1.34% | -0.13% | 2.56%
